# Screens deposited in PubChem BioAssay by National Center for Advancing Translational Sciences (NCATS).
# Sampled rows, rich in hits. Any-hit rate of the full collection: about 6.4%.
# VP16 counter – counter-screen for ROR gamma inhibitors: Gal4-VP16 reporter | Drosophila S2 Gal4-VP16 UAS-luciferase, luminescence, 20 h | Potency, µM (titrated, usually from 53.6 µM), without a hit: at the highest dose activity, negative = inhibition, most hits filed as inhibitors | 310,000 tested, 3.5% active;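 further: Gal4-VP16 expression switched on by copper sulfate through the metallothionein promoter; nearly all actives have a fitted effect of over 50% in size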
# KinaseGlo FLuc – counter-screen: inhibitors of Kinase-Glo firefly luciferase; Kinase-Glo luciferase, ATP luminescence, 8 min; AID 1379; 200,000 tested, 0.28% active; Potency, µM (series often up to 38.3 µM), for the others: at the top dose activity change, negative = inhibition, usual class: inhibitors; Q27757; further: nearly all actives have a fitted effect of over 60% in size
#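 Compound is pinned into ATP-containing buffer (10 uM ATP, imidazole pH 7.2, 7 mM MgCl2). Kinase-Glo luciferase reagent is then added. Light output is recorded following an 8-min room-temperature incubation.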
# RORgamma inh – ROR gamma (mouse) transcription inhibition; Drosophila S2 Gal4-RORgamma UAS-luciferase reporter, 20 h; AID 2551; Potency, µM (doses to about 53.6 µM), for the others: at the highest dose activity change, negative = inhibition, most hits filed as inhibitors; P51450; 310,000 tested, 5.4% active; further: nearly all actives have a fitted effect of over 60% in size
# Target sequence (P51450 whole entry, looked up, the tested form may be a part): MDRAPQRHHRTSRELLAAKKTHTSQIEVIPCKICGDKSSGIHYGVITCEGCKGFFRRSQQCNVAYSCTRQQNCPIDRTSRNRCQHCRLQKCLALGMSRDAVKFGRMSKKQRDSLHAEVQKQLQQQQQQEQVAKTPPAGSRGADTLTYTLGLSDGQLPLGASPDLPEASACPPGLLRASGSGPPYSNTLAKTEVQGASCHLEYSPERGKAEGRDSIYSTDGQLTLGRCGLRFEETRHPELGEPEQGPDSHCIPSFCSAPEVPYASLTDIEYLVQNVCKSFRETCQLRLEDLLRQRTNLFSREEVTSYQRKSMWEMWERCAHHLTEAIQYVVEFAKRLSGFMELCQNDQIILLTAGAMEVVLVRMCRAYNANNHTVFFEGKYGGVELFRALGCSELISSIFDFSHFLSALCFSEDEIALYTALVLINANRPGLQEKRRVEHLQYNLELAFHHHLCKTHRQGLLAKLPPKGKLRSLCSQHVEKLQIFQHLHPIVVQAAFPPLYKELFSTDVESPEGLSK
#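 Using a luciferase readout, inhibitors were identified by reduced reporter activity in Drosophila cells coexpressing a copper-inducible Gal4–ROR gamma fusion and UAS-driven Photinus luciferase, incubated 20 hr after 700 uM copper sulfate.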
# Numbers without * were called inactive; ? = inconclusive; · = no result shown; ! = not active in a repeat; [ ] = another dose, or the depositor's remark. The call rests on the fitted dose curve; in most records, active means well fitted curve in the direction sought with a large enough effect; inconclusive means small, poorly fitted or top-dose-only effect, or another doubt; inactive means no such curve, though single readings can be large; an effect the other way counts as inactive or inconclusive. On the % scale 0 is the no-effect control and ±100 the full control effect; potency means the concentration at half of the fitted maximal effect.
SMILES,VP16 counter,KinaseGlo FLuc,RORgamma inh
CN(C)c1nc(NCc2ccccc2)nc(N/N=C/c2ccc3c(c2)OCO3)n1,?,1%,7.9µM*
COc1cc(C(=O)NC(=S)Nc2nc(-c3ccc(F)cc3)cs2)cc(OC)c1OC,10%,·,-8%
CC1(C)CC(=O)C(CC(=O)NC2CCCc3ccccc32)C(=O)C1 (stereo not drawn),-11%,0%,13%
Cc1ccc(NC(=S)NNC(=O)CSc2nnc(-c3ccc(Cl)cc3)n2C2CCCCC2)cc1,?,1%,11µM*
Cc1cc(C(=O)N/N=C\c2ccc(COc3ccc([N+](=O)[O-])cc3)o2)ccc1[N+](=O)[O-],?,-5%,11µM*
CCN(CC)C(=O)CSc1nnc(-c2cc(-c3ccc(Cl)cc3)nc3ccccc23)o1,0%,0%,7%
O=C(CC1C(=O)NCCN1CCCc1ccccc1)NCCc1ccccc1Cl (stereo not drawn),3%,·,18%
CCN1CCN(C(=O)c2ccc3c(=O)n(C4CCCC4)c(=S)[nH]c3c2)CC1,14µM*,0%,7.1µM*
O=C1c2ccccc2C(=O)c2cc(S(=O)(=O)Nc3ccccc3)ccc21,?,-1%,-14%
C/C(=N\NC(=O)c1ccc(Cl)cc1)c1cccs1,16µM*,-17%,7.1µM*
CNC(=S)N1N=C(c2ccc(Br)cc2)CC1c1ccc(OC)cc1 (stereo not drawn),?,-5%,?
Cc1ccc(NC(=S)N2CCN(S(=O)(=O)c3ccccc3)CC2)cc1C,?,·,-106%
CC(C)OC(=O)c1sc2nc(-c3ccccc3)ccc2c1N,?,-5%,7.1µM*
CCOCCCNC(=O)c1cccc(OC2CCN(S(C)(=O)=O)CC2)c1,-5%,·,9%
C=CCn1c(C(CC)CC)nc2ccccc21,-14%,·,6.3µM*
CCOc1cc2[nH]c(=S)n(CCCN(CC)CC)c(=O)c2cc1OCC,-13%,2%,-40%
COc1ccc(CCNCC(O)COc2cccc(Br)c2)cc1 (stereo not drawn),-13%,·,0%
O=[N+]([O-])c1ccc(S(=O)(=O)NNC(=S)NCCc2ccccc2)cc1,11µM*,·,8.9µM*
COc1ccc(/C=C(\CC(=O)O)c2nc3ccccc3o2)cc1,5%,4%,17%
COc1ccc(NS(=O)(=O)c2ccc(N3C(=O)CCC3=O)cc2)cc1,2%,-3%,43%
Cc1ccc(CS(=O)(=O)c2ncc(Cl)c(C(=O)Nc3nnc(C(C)C)s3)n2)cc1,7.1µM*,·,?
O=C(Cc1cccs1)Nc1cccc(C(=O)Nc2ccc(C(=O)O)cc2)c1,-2%,-1%,8%
CCOc1ccccc1N(CC(=O)N1CCCC1)S(C)(=O)=O,-1%,·,-14%
O=c1c2c(-c3cccs3)csc2ncn1-c1ccccc1,?,1%,36%
CC(=O)N=c1sc2ccccc2n1C,15%,2%,-6%
SMILES,VP16 counter,KinaseGlo FLuc,RORgamma inh
N=C(N)CCNC(=O)[C@@H]1CCC(N)=N1,·,-2%[7.66 µM],·
Cc1ccc(CSC(Nc2ccc(F)cc2)=C(C#N)C#N)cc1,25µM*,-1%,?
Cc1ccc(-c2nc(-c3ccccn3)no2)cc1[N+](=O)[O-],6.3µM*,·,10µM*
CCCCC(O)(CCCC)C(=O)NN(C(=O)OC)c1ccc(C)cc1,9%,·,1%
O=C(CCc1ccccc1)N1CCCC(Nc2ccc(F)cc2)C1 (stereo not drawn),11%,·,5%
COc1cc(/C=C/C(=O)N2CCCc3ccccc32)cc(OC)c1OC,2%,0%,11%
Cc1cc(Cl)n2nc(C)c(-c3ccc(Cl)cc3)c2n1,-20%,-2%,?
CC1CCC(NC(=O)CNC(=O)c2cccs2)CC1 (stereo not drawn),0%,·,0%
COc1cc(NC(=O)CSc2ncnc3sc4c(c23)CCC(C)C4)c(C(=O)O)cc1OC (stereo not drawn),?,·,11µM*
CCN(CC)S(=O)(=O)c1ccc(NN)nc1,18µM*,-1%,4.5µM*
CC(C)C(C(=O)O)N1C(=O)/C(=C/c2ccc(Br)cc2)SC1=S (stereo not drawn),?,·,39%
CC(=O)Nc1cccc(C(=O)/C=C/c2ccc(/C=C/C(=O)c3cccc(NC(C)=O)c3)cc2)c1,?,1%,10µM*
Cn1cccc1/C=N/n1cnnc1,4%,-6%,17%
COc1ccc(OCCCC(=O)Nc2nc(-c3ccccn3)cs2)cc1,-28%,0%,10µM*
CCC(=O)[C@@H](c1ccccc1)c1ccccn1,·,-3%[7.66 µM],·
COC(=O)c1cc(S(=O)(=O)NCC2CCN(CCc3ccc(OC)cc3)CC2)cn1C,-18%,·,-3%
O=C(Nc1nnc(C2CC2)s1)C1CC(=O)N(c2ccc3c(c2)OCCO3)C1 (stereo not drawn),1%,-1%,22%
COc1ccc(C(=O)N/N=C/c2ccc(OC)c(COc3ccc(F)cc3)c2)cc1,-10%,·,-20%
CCOC(=O)c1ccc(-n2c(C)ccc2C)cc1,6%,1%,14%
Cc1ccccc1NC(=S)NNC(=O)c1cccnc1,16µM*,1%,6.3µM*
CCc1ccc2[nH]c3nc(SCC(=O)NNC(=O)c4ccc(C(C)(C)C)cc4)nnc3c2c1,0%[0.365 µM],4%,13µM*
O=C(c1cc(-c2ccc(Cl)cc2)on1)N1CCCCCC1,4%,·,-24%
COc1ccc(NC(C)=O)cc1NC(C)c1nc2sc(C)c(C)c2c(=O)[nH]1 (stereo not drawn),-3%,1%,10µM*
CN(Cc1ccccc1)C(=O)CN1C(=O)NC(C)(c2ccc(Cl)cc2)C1=O (stereo not drawn),6%,·,28%
O=C(c1cccnc1)N1N=C(C2CC2)CC1(O)C(F)(F)F (stereo not drawn),-1%[10 µM],-1%,?
SMILES,VP16 counter,KinaseGlo FLuc,RORgamma inh
CCN(CC)C(=O)CN1CCN(Cc2ccc3c(c2)OCO3)CC1,-18%,·,-4%
COc1ccc(C(=O)NC(=S)Nc2cccnc2)cc1Cl,-8%,·,10µM*
O=C(NC(=S)Nc1ccc(N2CCOCC2)cc1)c1ccc(Cl)cc1,7.1µM*,2%,4µM*
N#CCCCS(=O)(=O)c1nnnn1-c1ccc(Br)cc1,-22%,1%,8%
Cc1cc(N)ccc1NC(=O)CN1CCOCC1,0%,·,-7%
CCOC(=O)C1CCCN(c2nc(C)nc3c2oc2ccccc23)C1 (stereo not drawn),?,-2%,?
NC(=O)C1(N2CCCCC2)CCN(C(=S)Nc2cccc(Cl)c2)CC1,-12%,1%,2%
CCOc1ccc2nc(SC3CC(=O)N(c4ccc(C)cc4)C3=O)sc2c1 (stereo not drawn),-18%,-6%,0%
COc1ccc(CNC(=O)Cn2nc(C(F)(F)F)c(Br)c2C)cc1,0%,·,5%
CCOc1ccc(S(=O)(=O)n2cc(F)c(=O)[nH]c2=O)cc1,-2%,-7%,-6%
Cc1cc(=O)[nH]c(SCC(=O)N2CCCC(C)C2)n1 (stereo not drawn),-2%,·,-4%
COc1ccc(CNc2ncncc2-c2cccc(NS(C)(=O)=O)c2)c(OC)c1,11%,·,?
Oc1cccc2ccc(SSc3ccc4cccc(O)c4n3)nc12,·,-9%[7.66 µM],·
C[C@H]1Cc2c(-c3ccccc3)nc3c(c2CO1)CN(C(=O)c1cc(I)ccc1F)CC3,·,-2%[7.66 µM],·
Clc1ccc(/C=C/c2nc3ccccc3[nH]2)cc1,7.1µM*,13µM*,4.5µM*
